6 molecules from PubChem BioAssay can be followed below.

The nature of experiment [1]: liver-stage malaria parasite load reduction – cell-based, known kinase inhibitor set, luminescence, hepatoma host viability (AID 624392).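 Also: infected cells incubated roughly two days before readout.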 The conditions noted are these: Plasmodium liver stage in hepatoma cells, luciferase luminescence, concentration not given here; liver cell % of control: measured here: host liver cell viability; parasite % of control: stronger effect = lower value.

Experiment [2] in a line: altered dexamethasone sensitivity, NF-kB reporter, cell-based, luciferase, IL-1B stimulus (AID 624486).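 As to percent of negative control (+Dex): 100% = mean signal of vehicle control wells on the plate.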 The conditions noted are these: IL-1B + dexamethasone, luminescence; percent of negative control (+Dex): actives lie on both sides, concentration not given here; z-score: measured here: IL-1B alone, no Dex.
Experiment [3] in a line: C. elegans survival during P. aeruginosa infection – whole organism (AID 651566).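 Also: tested at 14 µM; sign flipped so higher z means a lower ratio.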 As to conditions: C. elegans killed by P. aeruginosa, survival ratio.
Experiment [4] in a line: pro-inflammatory signaling induction in mouse macrophages – cell-based, murine, luminescence (AID 652131). The conditions noted are these: murine macrophage pro-inflammatory reporter, stronger effect = higher value.
Experiment [5] deals with Cellular tumor antigen p53 (Homo sapiens) (UniProt P04637). Nature of the experiment: GFP-p53 level modulators in HPV16+ cells – imaging, known kinase inhibitor set, EGFP/DsRed ratio (AID 1053116).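 Also: cells exposed to compounds for 24 h at 37 °C before reading.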 As to conditions: GFP-p53 stability, stronger effect = higher value; EGFP object count: measured here: GFP-p53 positive objects count.
A short description of experiment [6]: inducers of IRF3 signaling, differentiated THP-1 – cell-based, PMA-stimulated THP-1, luminescence (AID 1053176). The conditions noted are these: PMA-differentiated THP-1, IRF3 reporter luminescence; stronger effect = higher value.
Experiment [7] in a line: MELAS cybrid and Rieske KO viability enhancers – cell-based, MELAS cybrids, Rieske KO mouse fibroblasts, CellTiter-Glo, primary screen (AID 1508586;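 active = mean z-score across replicates of 1.96 or higher in either the MELAS or the Rieske mutant cell line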;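 also: z relative to plate mean and SD of compound and empty wells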). As to conditions: low glucose. (ATP-based viability assays read luminescence as a measure of living cells.)
Experiment [8] is described as follows: P. berghei load reduction in hepatocytes – cell-based, HepG2, luciferase luminescence, HepG2 viability, primary screen (AID 624349; in the data active = parasite load remaining mostly below about 12%, no sharp cut-off; inactive = mostly above about 10%;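 also: 100% = mean of DMSO negative control wells on the same plate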). The conditions noted are these: P. berghei liver stage in HepG2, luciferase luminescence, concentration not given here; parasite load remaining: stronger effect = lower value; viability: measured here: HepG2 viability without parasites.
The nature of experiment [9]: viability loss in pontine glioma line – cell-based, SU-DIPG-XVII, MIPE5.0, CellTiter-Glo, qHTS, dose response (AID 1347060; cut-off not given, nearly all actives have AC50 up to about 26 µM;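 also: cells exposed to compound for 48 hours before viability readout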). The conditions noted are these: CellTiter-Glo ATP luminescence.
Experiment [10] in a line: viability loss in pontine glioma line – cell-based, SU-DIPG-XXV, MIPE5.0, CellTiter-Glo, qHTS, dose response (AID 1347065; cut-off not given, nearly all actives have AC50 up to about 26 µM;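 also: cells exposed to compound for 48 hours before ATP readout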). The conditions noted are these: CellTiter-Glo ATP luminescence.
Experiment [11] is described as follows: growth inhibition of DIPG cells – cell-based, MIPE5.0 library, qHTS (AID 1347068; cut-off not given, nearly all actives have IC50 up to about 30 µM;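 also: cells exposed to compound for 48 hours before viability readout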). As to conditions: SU-DIPG-XXV viability. (In general: In qHTS, concentration-response curves come from the screen itself.)
Experiment [12] in a line: viability loss with induced miR-34 in A549 – imaging, A549 dox-inducible miR-34, nuclei and caspase counts, primary screen (AID 1347080;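 active = compounds whose cell count with miR-34 switched on is under 0.7 times the count with it off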). The conditions noted are these: A549 miR-34 inducible, Hoechst nuclei count, 48 h.
Experiment [13] is described as follows: galactose survival enhancers in mitochondrial complex I cybrids – cell-based, galactose medium, ATP luminescence, primary screen (AID 1645843;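 active = z-score of at least 1.8 in each of two replicates, scored against plate mean and spread of sample wells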;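 also: positive z means more ATP and so rescue of galactose-driven cybrid death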). As to conditions: complex I mutant cybrid cells, 72 h, stronger effect = higher value.
The mark [14] stands for this setting: MELAS cybrid survival, CellTiter-Glo 48 h, stronger effect = higher value.
Setting [15] is: Rieske KO mouse fibroblast survival, CellTiter-Glo 72 h.
The mark [16] stands for this setting: stronger effect = lower value, cell number ratio, induced over uninduced.
Setting [17] is: measured here: relative caspase fold change +Dox/-Dox.
Where [18] appears, read: measured here: total cells with miR-34 induction, stronger effect = lower value.
Setting [19] is: measured here: total cells without miR-34 induction.

Molecules are shown by their SMILES. Records with an inconclusive call do not appear. Activity calls are given as the source filed them. Unless noted, no rule for the calls is given here.

Cellular tumor antigen p53 (Homo sapiens), sequence (P04637 whole entry, looked up): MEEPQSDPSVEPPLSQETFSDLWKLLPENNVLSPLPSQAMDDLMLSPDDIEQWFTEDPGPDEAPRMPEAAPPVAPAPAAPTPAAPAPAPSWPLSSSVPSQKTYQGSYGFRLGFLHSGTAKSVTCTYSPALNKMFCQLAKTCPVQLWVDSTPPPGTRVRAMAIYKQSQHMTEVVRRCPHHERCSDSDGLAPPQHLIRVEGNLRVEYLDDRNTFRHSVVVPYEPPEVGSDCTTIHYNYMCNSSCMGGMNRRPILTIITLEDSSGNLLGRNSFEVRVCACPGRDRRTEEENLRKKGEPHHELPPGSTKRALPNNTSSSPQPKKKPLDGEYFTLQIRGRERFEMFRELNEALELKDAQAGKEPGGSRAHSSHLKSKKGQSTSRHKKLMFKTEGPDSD

Turning to `CN(C)c1cc2c(Nc3ccc4nc(Cc5ccccc5)[nH]c4c3)ncnc2cn1`, the liver cell % of control in experiment [1] turned out to be 154%. For the same molecule, in experiment [1], the parasite % of control was 105% (inactive). Moreover, the percent of negative control (+Dex) in experiment [2] is 77% (inactive). Further, the z-score in [2] is -0.53; in experiment [3], 0.16 (inactive); in experiment [4] it was 0.922 (inactive); in experiment [7] (setting [14]), 0.173 (inactive); in [7] (setting [15]), -0.0343. In addition, the EGFP object count in experiment [5] was determined as 3. The EGFP/DsRed ratio in experiment [5] was 0.0121 (inactive). Moreover, in experiment [6], the fraction signal is -0.006 (inactive).

With `NCc1ccc(-c2nc(-c3ccc(Cl)c(O)c3)c(-c3ccncc3)[nH]2)cc1`, in experiment [1], the liver cell % of control amounted to 94.8%. Also, the parasite % of control in [1] is 77.4% (inactive). The percent of negative control (+Dex) in [2] was 91.5% (inactive). Moreover, the z-score was -0.18 in [2]; 1.2 (inactive) in [3]; -0.414 (inactive) in [4]; 0.156 (inactive) in experiment [7] (setting [14]); -0.269 in experiment [7] (setting [15]). The EGFP object count in [5] came to 2. Besides, the EGFP/DsRed ratio in [5] is 0.0758 (inactive). Further, the fraction signal in experiment [6] was 0.0015 (inactive).

In turn, `CNC(=O)c1sc(-n2cnc3cc(OC)c(OC)cc32)cc1OCc1ccccc1C(F)(F)F` yielded a liver cell % of control in experiment [1] of 124%. In addition, in experiment [1], the parasite % of control was 77.7% (inactive). Besides, the percent of negative control (+Dex) in experiment [2] is 68.5% (inactive). Moreover, the z-score is -0.645 in experiment [2]; -0.51 (inactive) in experiment [3]; -0.587 (inactive) in [4]; -0.801 (inactive) in experiment [7] (setting [14]); -0.0583 in experiment [7] (setting [15]). In experiment [5], the EGFP object count is 5.5. Further, in experiment [5], the EGFP/DsRed ratio was 0.105 (inactive). Besides, the fraction signal in experiment [6] was -0.005 (inactive).

For orientation: viability means a read-out of living cells in per cent, often relative to untreated cells. Broadly, the AC50 is the concentration at which the activity in the assay is half-maximal. By IC50 is commonly meant the concentration needed to halve the response being measured. As to `O=C1NC(=O)C(c2c[nH]c3ccccc23)=C1c1c[nH]c2ccccc12`, in experiment [8], the parasite load remaining is 50.4% (inactive) and the viability came to 162%. In experiment [1], the liver cell % of control came out at 97.5% and the parasite % of control was 26.7% (inactive). Moreover, in experiment [2], the percent of negative control (+Dex) was 98% (inactive) and the z-score was -0.485. For the same molecule, in experiment [5], the EGFP object count turned out to be 22.5 and the EGFP/DsRed ratio is 0.273 (inactive). Also, in [6], the fraction signal is -0.0025 (inactive). Besides, in experiment [9], the AC50 is 11.8 µM (active). In addition, the AC50 in experiment [10] was 18.6 µM (active). Further, the half-inhibitory concentration (IC50) in experiment [11] was 18.6 µM (active). For the same molecule, the fold change in experiment [12] (setting [16]) is 1.26 (inactive). Also, the fold change in experiment [12] (setting [17]) was determined as 0.968. In [12] (setting [18]), this molecule came in with a cell count of 5130. In addition, the cell count in experiment [12] (setting [19]) was found to be 4070.

As for `FC(F)(F)c1cccc(-c2nn3ncccc3c2-c2ccnc(Nc3ccc4c(c3)OCCO4)n2)c1`, the liver cell % of control in [1] came to 147%. Moreover, in [1], the parasite % of control was 22.4% (inactive). In addition, the percent of negative control (+Dex) in [2] is 90.5% (inactive). Also, the z-score in experiment [2] is 0.13; in experiment [3], -0.325 (inactive); in experiment [4], -0.458 (inactive); in [7] (setting [14]), -0.0141 (inactive); in experiment [7] (setting [15]), -0.445. Also, in [5], the EGFP object count was determined as 5.5. Besides, the EGFP/DsRed ratio in experiment [5] is 0.171 (inactive). For the same molecule, the fraction signal in [6] is 0.007 (inactive).

In the case of `CN(C)c1cc2c(Nc3ccc4c(cnn4Cc4ccccc4)c3)ncnc2cn1`, the liver cell % of control in [1] is 130%. Also, in [1], the parasite % of control is 78.7% (inactive). In addition, the percent of negative control (+Dex) in [2] was 68% (inactive). Also, the z-score in [2] is -1.64; in experiment [3] it was 0.66 (inactive); in experiment [4], -0.608 (inactive); in [7] (setting [14]), -0.0495 (inactive); in experiment [7] (setting [15]), -0.233; in [13], -0.71 (inactive). Moreover, the EGFP object count in [5] was found to be 3.5. Also, in experiment [5], the EGFP/DsRed ratio is 0.0403 (inactive). In addition, in [6], the fraction signal is -0.004 (inactive). The fold change is 1.64 (inactive) in experiment [12] (setting [16]) and 0.646 in experiment [12] (setting [17]). Further, the cell count in [12] (setting [18]) came out at 3320; in experiment [12] (setting [19]) it was 2020.
